The target of one assay is Albumin (Bos taurus) (UniProt P02769). The experiment in a line: bovine serum albumin binders on microarray, profiling panel, artefact control for SMM control protein annotation, biochemical, small-molecule microarray, Alexa647 label, 635/667 nm fluorescence (AID 1118).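 Also: score merges 667 nm emission intensity and signal-to-noise per printed compound spot.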 Conditions: BSA-A647 binding, fluorescence 635 nm, higher = more signal.
Assay [1] is described as follows: small-molecule microarray binders of probe aXIP, primary screen, biochemical, NeuroSMM set, 635/667 nm fluorescence (AID 1119).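 Also: probe is the protein aXip251-270 applied at 1 µg/mL to compound-printed slides; binding of probe to printed compounds measured as 667 nm fluorescence plus signal to noise.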 To be noted: higher = more signal, called active from +8 up or from −8 down.
A short description of assay [2]: small-molecule binders of probe aNOTCH3, primary screen, biochemical, small-molecule microarray, 635/667 nm fluorescence (AID 1120).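 Also: probe is a biotin-tagged antibody raised against NOTCH3 rather than NOTCH3 protein; score merges spot fluorescence near 667 nm with spot signal to noise.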 Conditions: higher = more signal.
Assay [3] in a line: small-molecule binders of probe aNOTCH2, primary screen, biochemical, small-molecule microarray, 635/667 nm fluorescence (AID 1121).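 Also: score merges feature fluorescence read at 667 nm with its signal to noise.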 Conditions: higher = more signal.
Assay [4] concerns the target Carbonic anhydrase 2 (Homo sapiens) (UniProt P00918). The experiment in a line: CAII small-molecule binders, profiling panel, biochemical, small-molecule microarray, Alexa647-labelled CAII (AID 1122). Conditions: CAII-A647 binding fluorescence, higher = more signal.
Assay [5] is described as follows: COS7 lysate on small-molecule microarray, probe aHis, 635 nm (AID 1123).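 Also: z-score combines 667nm fluorescence intensity with signal-to-noise per printed compound spot.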 To be noted: COS7 cell lysate, fluorescence, higher = more signal.
A short description of assay [6]: compound binding in COS7 lysate, probe aLAP1, primary screen, cell lysate, small-molecule microarray (AID 1124).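 Also: lysate comes from COS7 cells expressing LAP1 and is applied at 0.3 µg/mL; score merges spot fluorescence near 667 nm with signal-to-noise over triplicate slides.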 To be noted: probe aLAP1, fluorescence, higher = more signal.
The subject of another assay is Sam68 (KHDRBS1). In words: Sam68 small-molecule binders, primary screen, biochemical, small-molecule microarray, 635 nm fluorescence (AID 1125).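 Also: score merges 667 nm channel intensity with signal to noise over triplicate slides.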 To be noted: small-molecule microarray binding, higher = more signal.
Assay [7] deals with Chordin-like protein 2 (CHRDL2). In words: CHRDL2 small-molecule binders, primary screen, biochemical, small-molecule microarray, 635 nm fluorescence (AID 1126).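 Also: printed compound slides probed with Chrdl2 protein at 4 µg/mL for 1 h at 4 C; score merges 667 nm emission intensity with signal to noise over three replicate slides.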 To be noted: small-molecule microarray binding, fluorescence 635 nm; higher = more signal.
Assay [8] concerns the target Concanavalin-A (Canavalia ensiformis) (UniProt P02866). The experiment in a line: ConA small-molecule binders, primary screen, artefact control for SMM control protein annotation, biochemical, small-molecule microarray, Alexa647 label, 635 nm (AID 1127).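 Also: z combines 667 nm emission intensity with signal-to-noise across three replicate slides.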 To be noted: ConA-A647 binding fluorescence, higher = more signal.
Assay [9] can be described thus: anti-His antibody binders, primary screen, artefact control for SMM control protein annotation, biochemical, small-molecule microarray, 635 nm fluorescence (AID 1128).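 Also: score merges feature fluorescence with signal-to-noise for each printed compound spot.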 Conditions: anti-His Alexa647 antibody binding, higher = more signal.
Assay [10] has as its system Human papillomavirus type 1a E7 protein (residues 1-88). The experiment in a line: HPV1a E7 small-molecule binders, primary screen, biochemical, small-molecule microarray, residues 1-88, 635 nm (AID 1129). Conditions: small-molecule microarray binding, fluorescence 635 nm; higher = more signal.
Assay [11] deals with Focal adhesion kinase 1 (Homo sapiens) (UniProt Q05397). In words: small-molecule microarray binders of FAK, primary screen, biochemical, 635/667 nm fluorescence, BSA, DTT (AID 1130).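 Also: composite of spot emission at 667 nm and signal to noise over triplicate slides.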 To be noted: PTK2 binding, 635 nm fluorescence, higher = more signal.
Focal adhesion kinase 1 (Homo sapiens), sequence (Q05397 whole entry, looked up): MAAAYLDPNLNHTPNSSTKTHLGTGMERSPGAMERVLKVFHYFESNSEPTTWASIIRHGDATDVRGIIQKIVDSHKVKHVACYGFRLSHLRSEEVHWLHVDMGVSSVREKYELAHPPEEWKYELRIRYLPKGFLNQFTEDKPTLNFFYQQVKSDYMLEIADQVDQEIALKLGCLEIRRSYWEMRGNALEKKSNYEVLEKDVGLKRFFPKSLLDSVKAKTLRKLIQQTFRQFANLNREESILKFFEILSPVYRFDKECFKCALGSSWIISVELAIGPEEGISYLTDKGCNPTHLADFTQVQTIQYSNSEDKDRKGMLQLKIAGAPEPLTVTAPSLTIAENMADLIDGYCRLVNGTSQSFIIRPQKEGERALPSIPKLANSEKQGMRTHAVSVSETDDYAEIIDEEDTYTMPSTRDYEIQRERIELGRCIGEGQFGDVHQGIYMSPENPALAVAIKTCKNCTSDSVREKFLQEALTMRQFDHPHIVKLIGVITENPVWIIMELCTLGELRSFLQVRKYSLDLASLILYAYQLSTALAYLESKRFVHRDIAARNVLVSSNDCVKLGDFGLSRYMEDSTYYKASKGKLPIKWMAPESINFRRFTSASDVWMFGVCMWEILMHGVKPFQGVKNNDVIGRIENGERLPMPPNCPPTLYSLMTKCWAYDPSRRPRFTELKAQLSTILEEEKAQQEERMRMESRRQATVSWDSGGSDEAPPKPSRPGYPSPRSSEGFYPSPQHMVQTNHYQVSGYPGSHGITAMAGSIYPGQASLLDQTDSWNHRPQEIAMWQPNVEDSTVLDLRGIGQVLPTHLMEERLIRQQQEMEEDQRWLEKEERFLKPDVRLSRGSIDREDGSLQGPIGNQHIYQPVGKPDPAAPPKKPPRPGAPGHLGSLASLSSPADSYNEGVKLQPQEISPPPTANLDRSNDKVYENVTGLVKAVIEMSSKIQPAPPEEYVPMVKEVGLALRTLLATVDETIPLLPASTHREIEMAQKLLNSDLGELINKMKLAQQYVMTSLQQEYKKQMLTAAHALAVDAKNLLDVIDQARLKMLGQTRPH
Assay [12] relates to Fibrinogen (Alexa647-labelled). In words: fibrinogen binders on compound microarrays, profiling panel, artefact control for SMM control-protein annotation, biochemical, small-molecule microarray, 635/667 nm fluorescence (AID 1131).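 Also: z-score merges 667 nm fluorescence with per-spot signal-to-noise over triplicate slides.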 To be noted: fibrinogen-A647 binding fluorescence, higher = more signal.
In assay [13] the target is Follistatin (Homo sapiens) (UniProt P19883). In words: follistatin binders on small-molecule microarrays, primary screen, biochemical, small-molecule microarray, 635/667 nm fluorescence (AID 1132). Conditions: FST binding, 635 nm fluorescence, higher = more signal.
Follistatin (Homo sapiens), sequence (P19883 whole entry, looked up): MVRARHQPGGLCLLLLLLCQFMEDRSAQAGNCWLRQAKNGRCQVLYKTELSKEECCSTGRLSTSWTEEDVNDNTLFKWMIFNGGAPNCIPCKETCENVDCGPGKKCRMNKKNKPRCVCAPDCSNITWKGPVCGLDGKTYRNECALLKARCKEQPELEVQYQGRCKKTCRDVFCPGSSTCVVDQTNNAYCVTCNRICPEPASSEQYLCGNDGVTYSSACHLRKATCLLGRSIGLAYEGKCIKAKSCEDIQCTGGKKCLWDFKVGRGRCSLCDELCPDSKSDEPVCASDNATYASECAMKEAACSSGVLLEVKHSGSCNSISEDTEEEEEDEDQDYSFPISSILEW
The target in assay [14] is Fibroblast growth factor 2 (Homo sapiens) (UniProt P09038). The experiment in a line: FGF2 binders on small-molecule microarrays, primary screen, biochemical, small-molecule microarray, 635/667 nm fluorescence (AID 1133). Conditions: small-molecule microarray binding, FGF2, fluorescence 635/667; higher = more signal.
Fibroblast growth factor 2 (Homo sapiens), sequence (P09038 whole entry, looked up): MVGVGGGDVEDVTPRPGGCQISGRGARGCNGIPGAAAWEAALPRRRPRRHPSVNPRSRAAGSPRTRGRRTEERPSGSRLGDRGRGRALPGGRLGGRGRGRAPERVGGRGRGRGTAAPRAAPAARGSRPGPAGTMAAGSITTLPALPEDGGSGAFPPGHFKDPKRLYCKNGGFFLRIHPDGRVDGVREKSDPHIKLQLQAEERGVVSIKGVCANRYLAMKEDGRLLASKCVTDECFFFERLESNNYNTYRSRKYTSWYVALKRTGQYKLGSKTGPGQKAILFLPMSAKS
A short description of assay [15]: mitochondrial membrane potential change in A549 cells, profiling panel, cell-based, JC-1 fluorescence, basal, 24 h, 100 nL (AID 1138).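 Also: A549 lung adenocarcinoma cells under basal conditions with no added stimulus; test concentration not given here.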 Conditions: higher = more signal.
The subject of a further assay is Lefty1. The experiment in a line: Lefty1 binders on small-molecule microarrays, primary screen, biochemical, small-molecule microarray, 635/667 nm fluorescence (AID 1139). Conditions: small-molecule microarray binding, fluorescence 635/667; higher = more signal.
Assay [16] has as its system wheat germ agglutinin (Triticum aestivum), Alexa647-labelled. The experiment in a line: wheat germ agglutinin binders on compound microarrays, profiling panel, artefact control for SMM control-protein annotation, biochemical, small-molecule microarray, 635/667 nm fluorescence (AID 1140).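 Also: score merges 667 nm feature emission with signal to noise over triplicate slides.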 To be noted: WGA-A647 binding, 635 nm fluorescence, higher = more signal.
Assay [17] deals with Luciferin 4-monooxygenase (Photinus pyralis) (UniProt P08659). The experiment in a line: firefly luciferase enzyme inhibitors, primary screen, biochemical, luminescence, purified enzyme, 2006 set (AID 1141).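 Also: cell-free assay with purified firefly luciferase at 100 ng per well in PBS; test concentration not given here.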 Conditions: SteadyGlo luminescence, 30 min, higher = more signal, called active from +8 up or from −8 down.
Luciferin 4-monooxygenase (Photinus pyralis), sequence (P08659 whole entry, looked up): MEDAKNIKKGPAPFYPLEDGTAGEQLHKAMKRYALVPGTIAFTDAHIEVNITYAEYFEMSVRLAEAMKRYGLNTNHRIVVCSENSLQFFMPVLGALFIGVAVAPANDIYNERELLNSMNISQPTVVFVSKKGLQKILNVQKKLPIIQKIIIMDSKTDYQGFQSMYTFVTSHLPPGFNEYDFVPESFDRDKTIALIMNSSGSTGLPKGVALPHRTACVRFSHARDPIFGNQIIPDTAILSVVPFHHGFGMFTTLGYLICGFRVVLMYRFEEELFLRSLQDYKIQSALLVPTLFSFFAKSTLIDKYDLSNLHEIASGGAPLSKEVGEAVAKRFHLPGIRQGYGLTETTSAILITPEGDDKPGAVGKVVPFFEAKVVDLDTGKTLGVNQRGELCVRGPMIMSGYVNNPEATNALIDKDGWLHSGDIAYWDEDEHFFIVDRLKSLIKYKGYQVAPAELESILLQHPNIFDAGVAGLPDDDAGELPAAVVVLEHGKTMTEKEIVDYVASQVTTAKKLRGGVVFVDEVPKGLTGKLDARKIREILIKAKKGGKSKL

SMILES strings stand for the structures. Active and inactive are the calls of the source.

Concanavalin-A (Canavalia ensiformis), sequence (P02866 whole entry, looked up): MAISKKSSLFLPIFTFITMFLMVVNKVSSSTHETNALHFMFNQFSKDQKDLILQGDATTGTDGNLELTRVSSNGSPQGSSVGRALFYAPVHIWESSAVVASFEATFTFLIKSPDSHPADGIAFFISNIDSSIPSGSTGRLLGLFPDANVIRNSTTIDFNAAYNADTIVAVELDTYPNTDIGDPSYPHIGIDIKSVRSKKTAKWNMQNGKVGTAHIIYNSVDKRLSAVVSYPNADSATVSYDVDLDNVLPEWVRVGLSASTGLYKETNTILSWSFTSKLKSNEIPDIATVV
Albumin (Bos taurus), sequence (P02769 whole entry, looked up): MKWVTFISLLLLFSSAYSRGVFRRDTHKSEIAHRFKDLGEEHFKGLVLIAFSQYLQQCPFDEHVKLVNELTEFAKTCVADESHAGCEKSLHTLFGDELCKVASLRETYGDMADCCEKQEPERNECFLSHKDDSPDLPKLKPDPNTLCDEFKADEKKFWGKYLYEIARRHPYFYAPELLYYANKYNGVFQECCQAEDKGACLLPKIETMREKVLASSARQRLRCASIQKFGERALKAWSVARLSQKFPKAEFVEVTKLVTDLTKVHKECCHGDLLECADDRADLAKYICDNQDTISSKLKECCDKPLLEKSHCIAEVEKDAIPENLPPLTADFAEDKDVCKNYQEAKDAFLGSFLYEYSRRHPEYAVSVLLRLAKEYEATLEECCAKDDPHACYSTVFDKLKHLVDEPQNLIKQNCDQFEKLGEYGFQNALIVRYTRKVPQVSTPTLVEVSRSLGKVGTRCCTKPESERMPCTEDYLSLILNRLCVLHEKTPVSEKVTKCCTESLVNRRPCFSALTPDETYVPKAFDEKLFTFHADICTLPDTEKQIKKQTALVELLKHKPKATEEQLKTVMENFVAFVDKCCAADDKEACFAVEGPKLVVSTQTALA

Consider `CC(C)C(CO)N1C(=O)[C@@H]2C3C(=O)OCCC/C=C\[C@H]3OC23C=CCN(Cn2nnc4ccccc42)C(=O)[C@@H]13` (stereo not given in full), for which the composite z-score is -0.37 with Albumin (Bos taurus); -0.256 in assay [2]; -0.181 in [3]; 0.885 in assay [4]; 0.295 in [5]; 0.685 in [6]. In addition, the composite z-score in the assay with Sam68 (KHDRBS1) was 0.713; in assay [7], -0.81; in assay [8], -0.662; in [9], 2.67; in assay [10], -0.233; in [11], -0.0444. Also, the composite z-score in assay [12] is -1.18; in [13], -0.0048; in [14] it was -1.08; with Lefty1, -0.0488; in assay [16], -0.422. The composite Z-score in assay [1] is -0.0983 (inactive). Also, the z-score is -0.477 in assay [15] and -0.0817 (inactive) in assay [17].

In the case of `C=C(/C(=C/C[C@H](OC(=O)c1ccncc1)c1ccc(CO)o1)c1cnc2ccccc2c1)C(C)C`, the composite z-score was 0.702 in the assay with Albumin (Bos taurus); 0.169 in [2]; -0.0216 in assay [3]; 0.902 in assay [4]; 0.75 in assay [5]; -0.159 in assay [6]. Moreover, the composite z-score turned out to be 1.12 with Sam68 (KHDRBS1); 0.684 in assay [7]; 1.11 in [8]; 1.29 in [9]; 1.19 in [10]; 0.0621 in assay [11]. In addition, the composite z-score in assay [12] was determined as 0.866; in assay [13], 1.31; in assay [14], 1.18; in the assay on Lefty1, 1.34; in [16], 1.08. For the same compound, the composite Z-score in assay [1] is -0.55 (inactive). Besides, the figures for the z-score in assay [15] and in assay [17] were 0.909 and -2.9 (inactive), respectively.

Regarding `CCOC(=O)C1=CC[C@@H](c2ccccc2)N(S(=O)(=O)c2ccc(C)cc2)[C@H]1c1ccccc1`, the composite z-score is 0.831 with Albumin (Bos taurus); 0.107 in [2]; -0.0806 in [3]; 0.453 in assay [4]; 0.69 in assay [5]; -0.561 in assay [6]. Also, the composite z-score in the assay on Sam68 (KHDRBS1) was 0.749; in assay [7], -0.221; in assay [8], 1.07; in [9], 0.271; in assay [10] it was 1.17; in assay [11], 0.428. In addition, the composite z-score in assay [12] was 0.915; in assay [13], -0.0842; in [14], -0.486; in the assay with Lefty1, -0.381; in assay [16], 0.991. Moreover, the composite Z-score in assay [1] was -0.563 (inactive). Also, the z-score is 2.45 in assay [15] and 1.16 (inactive) in assay [17].

`COc1ccc([Si](C)(C)[C@@H]2[C@@H](CC(=O)N3CCC[C@H]3CO)O[C@]3(C(=O)N(Cc4cccc(N5C(=O)COc6ccccc65)c4)c4ccccc43)[C@H]2C)cc1`: the composite z-score with Albumin (Bos taurus) was 0.577; in assay [2], -0.0821; in assay [3], -0.167; in assay [4], 0.462; in assay [5] it was 0.664; in assay [6], 0.271. Moreover, the composite z-score with Sam68 (KHDRBS1) worked out at 1.3; in assay [7] it was 0.291; in assay [8] it was 1.12; in assay [9] it was 1.43; in [10] it was 1.21; in assay [11], 0.438. The composite z-score was found to be 0.711 in assay [12]; 0.821 in assay [13]; 1.22 in [14]; 0.984 with Lefty1; 1.15 in assay [16]. Also, the composite Z-score in [1] is 0.254 (inactive). Moreover, the z-score in assay [15] is -0.522; in assay [17], -0.23 (inactive).

On to `CN(C)C(=O)[C@]1(Cc2ccccc2CN=[N+]=[N-])N=C(c2ccc(OCCCO)cc2)O[C@@H]1c1ccccc1`, for which the composite z-score was 0.349 with Albumin (Bos taurus); 0.113 in assay [2]; -0.0896 in assay [3]; 0.402 in assay [4]; 2.06 in [5]; 0.454 in assay [6]. The composite z-score was 1.3 with Sam68 (KHDRBS1); -1.08 in [7]; 1.04 in assay [8]; 2.24 in assay [9]; 1.22 in assay [10]; 0.48 in assay [11]. For the same compound, the composite z-score is 0.947 in [12]; 0.987 in assay [13]; 0.658 in assay [14]; 0.035 with Lefty1; 1.02 in assay [16]. In addition, the composite Z-score in assay [1] is -0.4 (inactive). Also, the z-score was -0.439 in assay [15] and 0.582 (inactive) in [17].
